Compound activity (PubChem BioAssay)
This is one part of a sample in which hits are shown more often than they occur.
TSG101-PTAP inh – blocks PTAP/TSG101 interaction to inhibit HIV-1 budding; Fluorescence polarization, FITC-PTAP peptide / Tsg101 binding; Potency, µM (highest dose often 115 µM), without a hit: at the top dose activity change, negative = inhibition, actives largely listed as inhibitors; 340,000 tested, under 10 active; Q99816; active means well fitted inhibition curve with a large enough effect in the main read-out, with a control signal flat, not every such curve was filed as active; inconclusive means small, poorly fitted or top-dose-only effect, or effect the other way, or a change in a side signal; inactive means no such curve, though single readings can be large or run the other way; further: % of control where 0% means no effect
Target sequence (Q99816 whole entry, looked up): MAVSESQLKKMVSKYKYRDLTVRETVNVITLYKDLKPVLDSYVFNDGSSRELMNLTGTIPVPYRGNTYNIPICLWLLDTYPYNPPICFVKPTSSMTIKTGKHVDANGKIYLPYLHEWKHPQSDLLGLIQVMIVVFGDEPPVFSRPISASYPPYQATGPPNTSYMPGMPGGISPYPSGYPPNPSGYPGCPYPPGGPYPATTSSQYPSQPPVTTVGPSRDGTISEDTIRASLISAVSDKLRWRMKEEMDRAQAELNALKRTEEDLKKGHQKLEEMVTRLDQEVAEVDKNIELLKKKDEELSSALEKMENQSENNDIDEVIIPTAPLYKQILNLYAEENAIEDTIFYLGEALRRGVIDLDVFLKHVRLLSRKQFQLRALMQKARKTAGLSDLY
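Steps: Tsg101 binding domain dispensed (10 uM final), compounds pinned in DMSO, FITC-labeled PTAP-motif peptide added (50 nM final); after 20 min binding at room temperature, polarization measured.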
Epigenetic derep – regulators of epigenetic silencing causing reporter derepression in mouse cells; actives 0.2% (n = 280,000); Potency, µM (series often up to 53.9 µM), without a hit: top-dose GFP activation, hits mostly activators; murine LDR cells, GFP reporter derepression, 30 h; further: % of control where 0% means no effect; nearly all actives have a fitted effect of over 60% in size
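Murine LDR cells bearing a silenced CMV-driven GFP reporter were exposed to compound for 30 h at 37 C. After PBS washes, GFP-positive cells (20-120 um objects) counted by laser-scanning microplate cytometry.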
Anesthetic bind – candidate novel general anesthetic via apoferritin binding; apoferritin/1-aminoanthracene competitive binding, fluorescence; Potency, µM (series often up to 77.5 µM), for inactives: at the top dose activity change, negative = displacement, hits mostly inhibitors; actives 0.074% (n = 350,000); further: on the % scale 0 is the no-effect control and ±100 the full control effect; nearly all actives have a fitted effect of over 20% in size
Target sequence (P02791 2-175 limits assumed): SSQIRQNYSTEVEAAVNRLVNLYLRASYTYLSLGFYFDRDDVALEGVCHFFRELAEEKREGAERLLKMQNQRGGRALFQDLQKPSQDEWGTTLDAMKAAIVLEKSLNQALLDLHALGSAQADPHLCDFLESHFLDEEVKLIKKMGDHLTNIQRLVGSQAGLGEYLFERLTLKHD
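In PBS, apoferritin at 10 uM is loaded with 1-AMA from a 50% saturated solution. After 10 min of compound exposure at ambient temperature, reduced 535 nm fluorescence indicates probe displacement.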
PINK1 expr mod – PINK1 expression modulation. PINK1 immunofluorescence, high-content cytometry, 24 h. Potency, µM (highest dose often 76.6 µM), for inactives: at the highest dose activation (PINK1 increase), most hits filed as activators. actives 0.2% (n = 410,000). AID 624263; active means well fitted activation curve with a large enough effect; inconclusive means small, poorly fitted or top-dose-only effect; cell line not stated here; further: % of control where 0% means no effect; nearly all actives have a fitted effect of over 65% in size
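Decision-based qHTS: stable cells, 24 h exposure to five compound concentrations, CCCP as control. Fixed cells stained for PINK1 plus nuclear, mitochondrial and cell markers, cytometer read.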
HTT cytoprotect – protects HTT-Q103 PC12 cells, measured by ATP | PC12 HTT-Q103 induced, cytoprotection, ATP luminescence, 40 h | Potency, µM (titrated, usually from 56.4 µM), without a hit: cytoprotection (ATP increase), hits mostly activators | actives 0.14% (n = 230,000) | AID 1471; further: % of control where 0% means no effect; nearly all actives have a fitted effect of over 45% in size
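Stable PC12 Q103-GFP cells in serum-supplemented, phenol red-free DMEM; induction by tebufenozide at 100 nM final; compound dose series; cell viability quantified luminescently from ATP.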
HttQ103 aggreg – mutant huntingtin aggregation inhibition | PC12 HttQ103-GFP aggregates, Acumen cytometry, 40 h | Potency, µM (highest dose often 46.1 µM), for the others: at the top dose activity change, negative = inhibition, actives largely listed as inhibitors | actives 1.1% (n = 220,000) | AID 1688; further: on the % scale 0 is the no-effect control and ±100 the full control effect; nearly all actives have a fitted effect of over 60% in size
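PC12 cells with ecdysone-inducible HTT exon1 Q103-GFP, induced by 100 nM tebufenozide, given compounds in a concentration series. GFP aggregates (1–25 um, 6 SD above background) counted in lysates by laser-scanning cytometry, 488 nm excitation.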
* hit, by the source's call; ? = inconclusive; · = not tested or not shown; [ ] = dose if it differs, or a comment. Unless noted, the call rests on the fitted dose curve; in most records, active means well fitted curve in the direction sought with a large enough effect; inconclusive means small, poorly fitted or top-dose-only effect, or another doubt; inactive means no such curve, though single readings can be large; an effect the other way counts as inactive or inconclusive. Potency means the concentration at half of the fitted maximal effect.

SMILES	TSG101-PTAP inh	Epigenetic derep	Anesthetic bind	PINK1 expr mod	HTT cytoprotect	HttQ103 aggreg
N#Cc1cc(Cl)c(N2CCOCC2)cc1C#N	-5.3%	-2.1%	-17.2%	-2.2%	-6.1%	14.2%
FC(F)(F)c1cnc(C(c2ccccn2)c2ncn[nH]2)c(Cl)c1 (centres undefined)	-4.8%	-0.3%	-1.5%	-1.5%	12.7%[10 µM]	12.6µM*
CCCCCCc1cc2cc(C(=O)NCc3ccccc3)c(=N)oc2cc1O	-0.9%	-1.0%	18.2%	6.0%	8.2%[10 µM]	2.4%
CSCCOC(=O)C1=C(C)NC(=O)NC1c1ccc2c(c1)OCO2 (centres undefined)	1.9%	·	-14.6%	0.3%	·	·
CCOC(=O)c1c(NC(=O)c2ccccc2Cl)sc2c1CCc1ccccc1-2	-1.0%	7.4%	52.3%	3.8%	·	-13.8%
CN(C(=O)Nc1ccccc1)C1CCS(=O)(=O)C1 (centres undefined)	-0.4%	0.0%	3.6%	0.3%	-4.1%[10 µM]	-4.1%
O=S(=O)(Nc1nc2ccccc2nc1Nc1cccc(S(=O)(=O)N2CCCCC2)c1)c1ccccc1	-8.0%	0.0%	1.0%	25.1µM*	-21.4%[10 µM]	?
c1ccc2c(c1)OCC(c1csc3ncnc(N4CCOCC4)c13)O2 (centres undefined)	-5.0%	-1.2%	-7.1%	·	-2.5%	12.6µM*
COc1ccccc1NC(=O)c1ccccc1NS(=O)(=O)c1cccs1	-2.1%	-0.4%	-1.9%	5.3%	19.2%[10 µM]	-28.8%
COc1ccccc1N1CCN(c2nc(CNC(=O)c3sc(C)nc3C)nc3ccccc23)CC1	·	·	·	0.6%	·	·
COCCCNC1=C(Cl)C(=O)c2ccccc2C1=O	-8.1%	2.4%	-6.6%	-1.5%	-17.2%[10 µM]	2.3%[9.22 µM]
Cc1ccc(C)c(S(=O)(=O)NCc2cccnc2)c1	·	-0.8%	-3.0%	2.5%[38.3 µM]	13.1%[10 µM]	-3.4%
Cc1nc(Nc2c(Cl)cccc2Cl)sc1C(=O)Nc1ccccc1	0.2%	-1.0%	-3.0%	4.3%	-14.7%[10 µM]	11.2µM*
C[n+]1c2n(c3ccccc31)N=C(c1ccc(Br)cc1)CS2	-4.0%	-1.1%	-13.5%	13.8%[38.3 µM]	-11.9%[10 µM]	31.6µM*
c1ccc(C(NCCNC(c2ccccc2)c2ccccc2)c2ccccc2)cc1	-4.7%	3.9%	-9.0%	39.8µM*	-40.3%	·
CC(C)Oc1ccc(C(=O)Nc2ccc(-c3nc4ccccc4s3)cc2)cc1	·	6.5%	9.8%	-0.1%	·	·
CCN(c1cccc(C)c1)S(=O)(=O)c1ccc(O)c(C(=O)O)c1	·	1.0%	·	·	·	·
Cc1cc(Sc2ncnc(N)c2[N+](=O)[O-])ncn1	-1.5%	0.0%	-8.7%	4.5%	6.6%[10 µM]	4.47µM*
Cc1cc(C)nc(SC2=CS(=O)(=O)c3ccccc32)n1	-5.1%	0.8%	0.8%	8.4%	3.1%[10 µM]	?
O=C1N/C(=C/c2cccs2)C(=O)N1Cc1ccccc1F	6.6%	0.8%	-3.3%	1.5%	-36.8%	11.6%
CNc1cc([N+](=O)[O-])ccc1N/C=C/C(=O)c1ccc2c(c1)OCO2	-3.1%	-3.0%	-9.5%	14.1µM*	·	21.0%
CC(=O)c1ccc(Nc2nc3ccccc3nc2NS(=O)(=O)c2cccs2)cc1	-4.4%	·	-0.6%	39.8µM*	·	·
CCCCC(=O)Nc1sc2c(c1C(=O)OCC)CCC(C=O)=C2Cl	·	11.2µM*	-10.8%	·	-100.7%	?
CC1(C)Cc2c(sc3[nH]c(=S)n(Cc4ccccc4)c(=O)c23)CO1	-0.8%	0.1%	-3.7%	-2.6%[38.3 µM]	-60.3%	17.8µM*
CCS(=O)(=O)c1nnnn1-c1ccccc1S(C)(=O)=O	·	1.3%	-4.5%	25.7%[38.3 µM]	12.6µM*	·
SMILES	TSG101-PTAP inh	Epigenetic derep	Anesthetic bind	PINK1 expr mod	HTT cytoprotect	HttQ103 aggreg
OC(c1ccc2c(c1)CN(Cc1cccn1-c1ncccn1)CCO2)C1CCCCC1 (centres undefined)	·	·	·	0.7%	·	·
C[C@@H](C[C@@H](O)[C@H](O)C(C)(C)O)[C@@H]1CC[C@]2(C)C3=CC[C@H]4C(C)(C)C(=O)CC[C@]4(C)[C@H]3CC[C@@]12C	-2.9%	15.4%	-8.4%	4.6%	·	35.5µM*
CCc1c(C)nc2ncnn2c1NCCc1ccc(OC)c(OC)c1	-5.4%	3.7%	8.9%	0.9%[38.3 µM]	17.6%[10 µM]	10µM*
CN(C)CCNC(=O)/C(=C/c1ccc(-c2ccc(Cl)cc2)o1)NC(=O)c1ccccc1	0.0%	5.3%	-10.3%	-1.6%	-1.6%[0.074 µM]	3.16µM*
CCOC(=O)c1sc(NC(=O)Nc2ccc(Cl)cc2)cc1C	-0.1%	1.4%	1.1%	?	-5.9%[10 µM]	22.4µM*
CCCOc1ccc(C(=O)NC(=S)N2CCN(c3cc4c(cc3F)c(=O)c(C(=O)O)cn4CC)CC2)cc1	-2.0%	·	-10.2%	35.5µM*	·	·
Cc1ccc(-c2cc(C(=O)N/N=C/c3ccc([N+](=O)[O-])o3)c3ccccc3n2)o1	-1.1%	·	-21.5%	0.0%	·	·
CCN(c1ccc(OC)cc1)c1ncnc2nc[nH]c12	-0.6%	0.6%	9.2%	-0.8%	-30.2%[10 µM]	5.62µM*
O=C(N=Nc1c(O)[nH]c2ccccc12)Nc1ccccc1	-9.8%	·	·	1.0%	·	·
C=CC[n+]1c(-c2ccc(OC)cc2)csc1NNC(=O)Nc1ccccc1	-8.5%	1.2%	-22.8%	1.2%[38.3 µM]	28.4%	10µM*
CC1=[N+](C)c2c(ccc3cccnc23)C1(C)C	-3.5%	?	-20.9%	12.6µM*	-66.6%[10 µM]	-44.4%[9.22 µM]
CCC1C(=O)NCCN1Cc1ccc2c(c1)CN(Cc1cc(OC)ccc1OC)CCO2 (centres undefined)	·	·	·	-0.1%	·	·
COC(=O)c1ccc(-c2cccc3c2OC(CNC(=O)/C=C/c2ccc(OC)c(OC)c2)C3)nc1 (centres undefined)	·	·	·	0.6%	·	·
O=C(NCCCNc1ccc(C(F)(F)F)cc1[N+](=O)[O-])c1ccc(F)cc1	0.0%	17.8µM*	-17.3%	9.2%	10.1%[10 µM]	?
CCc1ccc(CNC(=O)Cn2nc(-c3ccccc3)ccc2=O)cc1	-8.8%	2.2%	11.2µM*	1.6%	-38.1%	7.3%
Cc1ccccc1N(CC(=O)N/N=C/c1cc(C)n(-c2ccccc2C)c1C)S(C)(=O)=O	-4.1%	-2.7%	-11.2%	4.2%	-5.6%	17.8µM*
CCCCC1C(=O)N(c2ccccc2)N(c2ccc(O)cc2)C1=O (centres undefined)	0.4%	?	0.0%	1.0%	2.24µM*	·
COCCN(C)C(=O)c1cnn(-c2ncc3c(n2)-c2ccccc2CC3)c1C	·	·	·	1.4%	·	·
CCCOc1ccc(OCC(=O)c2[nH]c(C)c(C(C)=O)c2C)cc1	-1.1%	0.0%	?	-1.7%[38.3 µM]	-5.5%	8.91µM*
